# Among all 5,500 compounds or so, about 2,000 (36%) were called active. Another 18% or so got no clear call; they are omitted. Some of the results follow. A number with no mark means an inactive call. Cut-off read from the data, not from the text of the source: active = normalized growth mostly below about 0.91 (no sharp cut-off); inconclusive = no clear call, values can overlap the other calls; inactive = mostly above about 0.92.
# Assay: chemical genetic growth profiling, strain panel (AID 1159580);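 note: tested at 20 µM; growth read once vehicle control cultures reached saturation at 30 °C; 1 = growth at the plate median or of vehicle wells; lower values mean less growth of the strain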
# Details: growth OD
# [1] = S. cerevisiae deletion strains, locus YAL040C, strain CLN3, hits give low values
# [2] = S. cerevisiae deletion strains, locus YCL061C, strain MRC1 (second series), hits give low values
# [3] = S. cerevisiae deletion strains, locus YDR363W, strain ESC2, hits give low values
# [4] = S. cerevisiae deletion strains, locus YER002W, strain NOP16, hits give low values
# [5] = S. cerevisiae deletion strains, locus YGR078C, strain PAC10, hits give low values
# [6] = S. cerevisiae deletion strains, locus YGR229C, strain SMI1, hits give low values
# [7] = S. cerevisiae deletion strains, locus YJR075W, strain HOC1, hits give low values
# [8] = S. cerevisiae deletion strains, locus YNL128W, strain TEP1, hits give low values
# [9] = S. cerevisiae deletion strains, locus YNL153C, strain GIM3, hits give low values
# [10] = S. cerevisiae deletion strains, locus YNL175C, strain NOP13, hits give low values
# [11] = S. cerevisiae deletion strains, locus YNL197C, strain WHI3, hits give low values
# [12] = S. cerevisiae deletion strains, locus YNL224C, strain SQS1, hits give low values
# [13] = S. cerevisiae deletion strains, locus YNL322C, strain KRE1, hits give low values
# [14] = S. cerevisiae deletion strains, locus YOR083W, strain WHI5 (second series), hits give low values
# [15] = S. cerevisiae deletion strains, locus YPL055C, strain LGE1, hits give low values
# [16] = S. cerevisiae deletion strains, locus YPL241C, strain CIN2, hits give low values
# [17] = S. cerevisiae deletion strains, locus YAL013W, strain DEP1, hits give low values
# [18] = S. cerevisiae deletion strains, locus YDR150W, strain NUM1, hits give low values
# [19] = S. cerevisiae deletion strains, locus YMR263W, strain SAP30, hits give low values
# [20] = S. cerevisiae deletion strains, locus YBR229C, strain ROT2, hits give low values
# [21] = S. cerevisiae deletion strains, locus YDL101C, strain DUN1, hits give low values
# [22] = S. cerevisiae deletion strains, locus YEL061C, strain CIN8, hits give low values
# [23] = S. cerevisiae deletion strains, locus YHR030C, strain SLT2, hits give low values
# [24] = S. cerevisiae deletion strains, locus YHR087W, strain rtc3, hits give low values
# [25] = S. cerevisiae deletion strains, locus YJL187C, strain SWE1, hits give low values
# [26] = S. cerevisiae deletion strains, locus YJR043C, strain POL32, hits give low values
# [27] = S. cerevisiae deletion strains, locus YLR039C, strain RIC1, hits give low values
# [28] = S. cerevisiae deletion strains, locus YLR058C, strain SHM2 (second series), hits give low values
# [29] = S. cerevisiae deletion strains, locus YLR085C, strain ARP6, hits give low values
# [30] = S. cerevisiae deletion strains, locus YLR262C, strain YPT6, hits give low values
# [31] = S. cerevisiae deletion strains, locus YML094W, strain GIM5, hits give low values
# [32] = S. cerevisiae deletion strains, locus YMR219W, strain ESC1, hits give low values
# [33] = S. cerevisiae deletion strains, locus YNL298W, strain CLA4 (second series), hits give low values
# [34] = S. cerevisiae deletion strains, locus YNR030W, strain Alg12, hits give low values
# [35] = S. cerevisiae deletion strains, locus YPR135W, strain CTF4, hits give low values
structure (smiles),measurement,setting,value
CC1(C(=O)O)C2CCC(O2)C1(C)C(=O)O (configuration not stated),normalized growth,[1],0.902
same,normalized growth,[2],0.984
same,normalized growth,[3],0.982
same,normalized growth,[4],0.914 (active)
same,normalized growth,[5],0.985
same,normalized growth,[6],1
same,normalized growth,[7],1.03
same,normalized growth,[8],0.943
same,normalized growth,[9],0.886
same,normalized growth,[10],0.904 (active)
same,normalized growth,[11],0.884 (active)
same,normalized growth,[12],0.914 (active)
same,normalized growth,[13],0.989
same,normalized growth,[14],0.833 (active)
same,normalized growth,[15],1.04
same,normalized growth,[16],0.97
O=C(O)C1C2CCC(O2)C1C(=O)O (configuration not stated),normalized growth,[17],1.04
same,normalized growth,[1],0.983
same,normalized growth,[2],1
same,normalized growth,[18],1
same,normalized growth,[3],1
same,normalized growth,[4],0.996
same,normalized growth,[5],0.985
same,normalized growth,[7],1.02
same,normalized growth,[19],0.995
same,normalized growth,[9],1
same,normalized growth,[10],1.01
same,normalized growth,[11],0.998
same,normalized growth,[12],1.02
same,normalized growth,[14],1.06
same,normalized growth,[15],1.06
CCOC(=O)COc1nc(-c2cccs2)cc(C(F)(F)F)c1C#N,normalized growth,[17],0.995
same,normalized growth,[20],0.97
same,normalized growth,"S. cerevisiae deletion strains, locus YCL061C, strain MRC1, hits give low values",1
same,normalized growth,[21],0.963
same,normalized growth,[18],0.975
same,normalized growth,[22],0.975
same,normalized growth,[5],0.978
same,normalized growth,[6],0.989
same,normalized growth,[23],0.827
same,normalized growth,[24],0.961
same,normalized growth,[25],0.966
same,normalized growth,[26],1.01
same,normalized growth,[7],0.979
same,normalized growth,[27],0.946
same,normalized growth,[28],0.972
same,normalized growth,[29],0.949
same,normalized growth,[30],0.991
same,normalized growth,[31],0.922
same,normalized growth,[32],0.988
same,normalized growth,[19],1.04
same,normalized growth,[8],0.982
same,normalized growth,[9],0.98
same,normalized growth,[33],0.932
same,normalized growth,[13],0.98
same,normalized growth,[34],0.967
same,normalized growth,[15],0.971
same,normalized growth,[16],1.08
same,normalized growth,[35],0.943
same,normalized growth,"S. cerevisiae strains, strain wild type, hits give low values",0.965
CCOC(=O)c1cc(C)nc(Sc2ccccc2)c1C#N,normalized growth,[17],0.931 (active)
same,normalized growth,[20],0.889 (active)
same,normalized growth,[21],0.897 (active)
same,normalized growth,[18],0.852
same,normalized growth,[22],0.917
same,normalized growth,[5],0.763 (active)
same,normalized growth,[23],0.841
same,normalized growth,[24],0.787 (active)
same,normalized growth,[25],0.854 (active)
same,normalized growth,[26],0.91 (active)
same,normalized growth,[7],0.573 (active)
same,normalized growth,"S. cerevisiae deletion strains, locus YKL190W, strain CNB1, hits give low values",0.898 (active)
same,normalized growth,[27],0.895
same,normalized growth,[28],0.858 (active)
same,normalized growth,[29],0.787
same,normalized growth,[30],0.86
same,normalized growth,[31],0.917
same,normalized growth,[32],0.877 (active)
same,normalized growth,[19],0.907 (active)
same,normalized growth,"S. cerevisiae deletion strains, locus YMR307W, strain GAS1, hits give low values",0.754
same,normalized growth,[9],0.916 (active)
same,normalized growth,[33],0.785 (active)
same,normalized growth,[13],0.885 (active)
same,normalized growth,[34],0.746 (active)
same,normalized growth,[15],0.844
same,normalized growth,[16],0.83 (active)
same,normalized growth,[35],1.12

# Source: PubChem BioAssay AID1159580 (chemical genetic matrix, 2015)
